Source: the OligoGym collection

Target: DCPS
Experiment: pooled miR-30 sensor sort-seq; sequence = guide strand
Details: shRNA
Note: reference of the scale not given here.

Row | Sequence | sensor-assay potency score (higher = more potent)
1 | TTACATCATTCAGTTGTCTTGG | 0.191
2 | TTCTGCAGTCTGAAGCCGGAGA | -0.8
3 | TACCATTTCCAACTCCTGCCTC | -0.586
4 | TAGTCATCTCCCGTCTCTCGGA | -0.952
5 | TTATACACCCACTGGATGCTGA | -0.178
6 | TTTTAGAAAATTCACTTGGAGA | -0.97
7 | TTCAATACTAGGAATAAGCCGG | -0.221
8 | TATTCCTGTAGTCATCTCCCGT | -0.287
9 | TAGGAAAATGATTTTGTCCCGC | -0.432
10 | TTCTGCAGGTGTTTCTCTGTGG | 0.117
11 | ATTCCTGTAGTCATCTCCCGTC | -0.108

Target: DCST1
Experiment: as above
Details: shRNA

Row | Sequence | sensor-assay potency score (higher = more potent)
12 | TTGTAGAGGAACAGGATCCGCT | -0.486
13 | TTCTTTGCCCTCTTGTGCCATT | -1.23
14 | TTCTTCGTAGATGTTCATGGGG | 0.19
15 | TTGATCTGCAGCTCCACGGTGC | -0.609
16 | TTGGGTACTAGTAGGAGGCTGG | 0.466
17 | ATCGGTACTGCAGCTCTCCAGT | -0.753
18 | TAGGTCATTGTAGAGGAACAGG | -1.31
19 | TAACAGGCAGAGACACACTAAC | -1.38
20 | TCTTCGTAGATGTTCATGGGGT | -0.405
21 | TATCCCAGGACAAAGAGCCTGC | -0.178
22 | TTTGCTACTCAGCAGGTCCTTG | -0.773
23 | TACAAGAACATAATCTTCTGTT | 0.614

Target: DCTN6
Experiment: as above
Details: shRNA

Row | Sequence | sensor-assay potency score (higher = more potent)
24 | TTTCATCAAGAAATCCAGCTGT | 0.825
25 | TTTCATAGTCTTCTTTAGGTGG | -0.245
26 | TTAGGGTGGATCACTGTCCGAG | -0.692
27 | TAGATCACCGTATTCTCAGGGA | 0.157
28 | TTAAGAGTACATAAACACTGTG | -0.096
29 | TTTCTACACATACAACTGCTCC | -0.672
30 | TAATTCTTGCTTTAGGGTGGAT | -0.47
31 | TAAGAGTACATAAACACTGTGG | -0.0797
32 | TTTAGGTTGCAACAAGCCCCAA | -1.26
33 | TAGGTTTTGGTTCTGGATCTTC | -0.00342
34 | TTTCACTTTCTACACATACAAC | -1.58

Target: DCX
Experiment: as above
Details: shRNA

Row | Sequence | sensor-assay potency score (higher = more potent)
35 | TACAAGGTGACTTCTGTTGTGC | 0.124
36 | TTCGGTAGAAGCTACAGTGGGC | 0.324
37 | TATTCATCTTGTTTTCTCCTGG | 0.366
38 | TTGAATGCTGCGAATCTTCAGC | -0.1
39 | AATGACATTACACACATCTTGC | -0.654
40 | TAACATAGAATATAAACTGAGA | -0.639
